Assay results taken from paper PMC11995724, “Antibiotic target discovery by integrated phenotypic and activity-based profiling of electrophilic fragments” (Cell chemical biology, 2025).
About 75 (2%) of roughly 3,200 compounds showed an effect of 50% or more. The entries come from a sample that favours strong results as a whole.

tested on: T1, S. aureus MSSA476; parameters: species or system S. aureus MSSA476 (TSB) or V. cholerae SAD30 (LB); 384-well bacterial growth screen at 25 uM, OD600 relative to DMSO control; conditions: relative growth, OD600, TSB; 25 µM; inhibitor
T1 construct: MSSA476

Row | Compound | % of control remaining [%]
1 | CC1(C)C(=O)Nc2ccc(C(=O)CCl)cc21 [10-N21, 5-(2-chloroacetyl)-3,3-dimethyl-2,3-dihydro-1H-indol-2-one] | 40.3125
2 | COc1ccc(N2C(=O)C=CC2=O)c([N+](=O)[O-])c1 [10-L11, 1-(4-methoxy-2-nitrophenyl)-2,5-dihydro-1H-pyrrole-2,5-dione] | 100
3 | C=CC(=O)NCc1nc2c(s1)CCCC2 [1-G18, N-[(4,5,6,7-tetrahydro-1,3-benzothiazol-2-yl)methyl]prop-2-enamide] | 119.56
4 | N#CC(=Cc1ccc(F)c(F)c1)C(=O)NC1CCCCC1 [9-J22, 2-cyano-N-cyclohexyl-3-(3,4-difluorophenyl)prop-2-enamide] | 94.0824
5 | COC(=O)c1c(C(=O)CCl)c(C)n(C(C)C)c1C [10-K21, methyl 4-(2-chloroacetyl)-2,5-dimethyl-1-(propan-2-yl)-1H-pyrrole-3-carboxylate] | 119.375
6 | O=C(CCl)Nc1cc(-n2cnnn2)ccc1Cl [6-A05, 2-chloro-N-[2-chloro-5-(1H-1,2,3,4-tetrazol-1-yl)phenyl]acetamide] | 78.1951
7 | COc1cccc(N2C(=O)C=CC2=O)c1 [10-K03, 1-(3-methoxyphenyl)-2,5-dihydro-1H-pyrrole-2,5-dione] | 124.375
8 | O=C(CCl)N1N=C(c2cccs2)CC1c1ccccc1O (stereo not shown) [4-K20, 2-chloro-1-[5-(2-hydroxyphenyl)-3-(thiophen-2-yl)-4,5-dihydro-1H-pyrazol-1-yl]ethan-1-one] | 3.049
9 | CC(O)=C(C#N)C(=O)Nc1ccc(-c2ccccc2Cl)c(Cl)c1 [9-L22, 2-cyano-N-{2,2'-dichloro-[1,1'-biphenyl]-4-yl}-3-hydroxybut-2-enamide] | 33.2584
10 | O=C(CCl)NCC(=O)Nc1ccc(F)c(F)c1 [4-L16, 2-chloro-N-{[(3,4-difluorophenyl)carbamoyl]methyl}acetamide] | 109.004
11 | COc1cc(C)c(C=C(C#N)C(=O)Nc2ccc(C)cc2)cc1C(C)C [9-C04, 2-cyano-3-[4-methoxy-2-methyl-5-(propan-2-yl)phenyl]-N-(4-methylphenyl)prop-2-enamide] | 99.176
12 | Cc1cc(CN(C(=O)CCl)c2csnc2C)cs1 [5-C12, 2-chloro-N-(3-methyl-1,2-thiazol-4-yl)-N-[(5-methylthiophen-3-yl)methyl]acetamide] | 105.282
13 | O=C(CCl)N(Cc1ccccc1)c1ccccc1 [4-G13, N-benzyl-2-chloro-N-phenylacetamide] | 77.7513
14 | Cc1ccc(-n2c(C)cc(C(=O)CCl)c2C)cc1C [10-B14, 2-chloro-1-[1-(3,4-dimethylphenyl)-2,5-dimethyl-1H-pyrrol-3-yl]ethan-1-one] | 1.25
15 | CC(Cl)C(=O)N1CCNC(=O)C1Cc1nc2ccccc2o1 (stereo not drawn) [6-P03, 3-[(1,3-benzoxazol-2-yl)methyl]-4-(2-chloropropanoyl)piperazin-2-one] | 97.3171
16 | Cc1ccc(C=C(C#N)C(=O)Nc2nccs2)s1 [8-P13, 2-cyano-3-(5-methylthiophen-2-yl)-N-(1,3-thiazol-2-yl)prop-2-enamide] | 93.61

Row | Compound | % of control remaining [%]
17 | N#CC(=Cc1cccs1)C(=O)Nc1ccc(C(=O)O)cc1 [8-A04, 4-[2-cyano-3-(thiophen-2-yl)prop-2-enamido]benzoic acid] | 109.212
18 | O=C1C=CC(=O)N1CCc1ccccc1 [10-E20, 1-(2-phenylethyl)-2,5-dihydro-1H-pyrrole-2,5-dione] | 58.4375
19 | O=C(CCl)N1N=C(c2cccc(F)c2)CC1c1cccs1 (stereo not drawn) [4-E22, 2-chloro-1-[3-(3-fluorophenyl)-5-(thiophen-2-yl)-4,5-dihydro-1H-pyrazol-1-yl]ethan-1-one] | 121.582
20 | CS(=O)(=O)Nc1ccc(C(=O)CCl)cc1 [10-D19, N-[4-(2-chloroacetyl)phenyl]methanesulfonamide] | 28.125
21 | CC(NC(=O)CCl)c1cn(-c2ccccc2)nn1 (stereo not shown) [5-O06, 2-chloro-N-[1-(1-phenyl-1H-1,2,3-triazol-4-yl)ethyl]acetamide] | 91.0747
22 | N#CC(=Cc1ccc(Cl)cc1)C(=O)Nc1ccncc1 [8-K20, 3-(4-chlorophenyl)-2-cyano-N-(pyridin-4-yl)prop-2-enamide] | 95.6017
23 | O=C(CCl)Cc1cccc(Cl)c1 [10-E17, 1-chloro-3-(3-chlorophenyl)propan-2-one] | 119.375
24 | Cc1ccc(C=C(C#N)C(=O)Nc2ccccc2Cl)s1 [9-C22, N-(2-chlorophenyl)-2-cyano-3-(5-methylthiophen-2-yl)prop-2-enamide] | 83.2959
25 | COCC(C)NC(=O)C(C#N)=Cc1cccc(F)c1F (stereo not shown) [9-F09, 2-cyano-3-(2,3-difluorophenyl)-N-(1-methoxypropan-2-yl)prop-2-enamide] | 101.873
26 | C=CC(=O)Nc1cc(NC(=O)C2(OC)CCOC2)ccc1F (stereo not drawn) [3-D05, N-[4-fluoro-3-(prop-2-enamido)phenyl]-3-methoxyoxolane-3-carboxamide] | 96.8219
27 | COc1cc(C=C(C#N)C(=O)NC2CCCCC2)cc(Cl)c1O [8-H21, 3-(3-chloro-4-hydroxy-5-methoxyphenyl)-2-cyano-N-cyclohexylprop-2-enamide] | 104.564
28 | COc1ccc(-c2csc(NC(=O)CCl)n2)c(O)c1 [4-A11, 2-chloro-N-[4-(2-hydroxy-4-methoxyphenyl)-1,3-thiazol-2-yl]acetamide] | 1.1434
29 | O=C(CCl)NSc1ccc([N+](=O)[O-])cc1 [4-P13, 2-chloro-N-[(4-nitrophenyl)sulfanyl]acetamide] | 1.906
30 | COc1cc(Cl)c(C)cc1N1C(=O)C=CC1=O [10-B15, 1-(4-chloro-2-methoxy-5-methylphenyl)-2,5-dihydro-1H-pyrrole-2,5-dione] | 91.875
31 | CC(Cl)C(=O)N(Cc1ccc(Cl)cc1)Cc1cnn(C)c1 (stereo not shown) [5-P17, 2-chloro-N-[(4-chlorophenyl)methyl]-N-[(1-methyl-1H-pyrazol-4-yl)methyl]propanamide] | 95.4463
